Compounds without any hit were thinned out: in the full panel of roughly 83,000, 20% have a hit.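 Step 1: grow cells in 96-well plates. Step 2: add test compound at a single concentration. Step 3: incubate 48 h. Step 4: record percent growth.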 Values without a mark were called inactive. Calls of active or inactive are those of the source. Rule for the calls: active = growth percent below 10; inactive = the rest.

Common to all, as to assay: NCI-60 one-dose screen, 48 h (100 = growth as untreated, 0 = no growth, -100 = all killed)
Conditions in all cases: 10 µM unless noted

Test [1] has as its system HCT-15 colon.
In test [2] the test system is HT29 colon.
Test [3] has as its system SNB-19 CNS.
For test [4], the system named is U251 CNS.
Test [5] has as its system PC-3 prostate.
In test [6] the test system is SK-MEL-5 melanoma.
For test [7], the system named is UACC-62 melanoma.
Test [8] relates to LOX IMVI melanoma.
In test [9] the test system is SK-MEL-28 melanoma.
The subject of test [10] is SK-MEL-2 melanoma.
Test [11] concerns EKVX NSCLC.
In test [12] the test system is SN12C renal.
Test [13] relates to UO-31 renal.
For test [14], the system named is TK-10 renal.
For test [15], the system named is ACHN renal.
For test [16], the system named is CAKI-1 renal.
Test [17] deals with A498 renal.
The subject of test [18] is CCRF-CEM leukemia.
The test system of test [19] is MOLT-4 leukemia.

Turning to `CCOC(=O)c1ccc2c(c1)[n+](=O)c(C(C)=O)c(C(F)(F)F)n2[O-]`, the growth in [1] is -36% (active); in test [2], -0.876% (active); in test [3], 17.4%; in [4] it was 6.13% (active); in test [5], -45.7% (active); in test [6] it was -94.3% (active). The growth is 2.99% (active) in [7]; -59.7% (active) in test [8]; 27.9% in test [9]; 12.1% in test [10]; 29.1% in [11]; 4.58% (active) in test [12]. For the same molecule, the growth in test [13] is 27.4%; in test [14] it was 40.9%; in test [15], 5.29% (active); in test [16], 40%; in test [17], 12.5%; in test [18], -18.1% (active). For the same molecule, the growth in [19] was -56.4% (active).
In the case of `CCOC(=O)C1=C(C)N(C)C(=O)N(C)C1c1ccccc1` (stereo unspecified), the growth is 102% in test [1]; 97.8% in test [2]; 93.8% in [3]; 99.3% in test [4]; 92.7% in test [5]; 93.3% in test [6]. Further, the growth is 86.7% in [7]; 96.1% in test [8]; 124% in test [9]; 106% in [10]; 97.2% in [11]; 91.6% in [12]. Further, the growth is 78.7% in [13]; 106% in test [14]; 95.9% in test [15]; 90.6% in test [16]; 86.8% in test [17]; 86.6% in test [18]. Besides, the growth in test [19] is 104%.
As to `C/C(=N\NC(=O)c1ccc(C(C)(C)C)cc1)c1ccc(O)cc1O`, the growth in [1] is 16.5%; in [2], 25.3%; in [3] it was 40.1%; in test [4], 25.2%; in [5], 33.8%; in test [6], -41.9% (active). Also, the growth is 14.1% in test [7]; 36.1% in test [9]; 42.8% in test [10]; 22% in test [11]; 33.7% in test [12]; 16.8% in test [13]. The growth in [14] was 40.5%; in test [15] it was 16.5%; in test [16] it was 17.1%; in test [17] it was 42.3%; in [18], 14.5%; in [19] it was 18.2%.
As for `CC(C)(C)n1cc(-c2ccnc(NCCNS(=O)(=O)c3cccc4ccccc34)c2)c(-c2cccc(O)c2)n1`, the growth in test [1] was 20.9%; in test [2] it was 6.71% (active); in test [3], 88%; in test [4] it was 57.5%; in test [5], 59%; in test [6], 45.1%. Moreover, the growth in [7] was 76.9%; in test [8] it was 61.8%; in test [9] it was 83.4%; in [10], 81.7%; in test [11], 69.8%; in test [12] it was 72.5%. For the same molecule, the growth is 70.2% in test [13]; 97.2% in test [14]; 70.1% in test [15]; 73.7% in [16]; 73.1% in test [17]; 60.1% in test [18]. Further, the growth in test [19] is 53.4%.
For the molecule `COc1ccccc1NC(=O)n1c(=O)cc(C)c2ccc(O)cc21`, the growth in test [1] was 104%; in test [2] it was 106%; in test [3], 106%; in test [4], 106%; in test [5], 99.9%; in test [6], 98.3%. In addition, the growth in test [7] is 100%; in test [8], 105%; in test [9] it was 113%; in test [10], 101%; in test [11], 100%; in test [12], 101%. The growth in test [13] was 88.6%; in [14], 111%; in test [15] it was 110%; in test [16], 99.6%; in test [17], 113%; in [18], 107%. The growth in [19] is 103%.
As for `CN(C)CCCN(CCC1CCCCC1)CCC1CCCCC1`, the growth is 15% in [1]; 7.47% (active) in [2]; 86.7% in test [3]; 12.3% in test [4]; 46.9% in test [5]; -82.1% (active) in [6]. For the same molecule, the growth in [7] is -78.5% (active); in test [8], 5.93% (active); in test [9] it was -97.8% (active); in test [10] it was 61.4%; in [11] it was 73.2%; in [12], 80.4%. Besides, the growth in test [13] was 42%; in test [14] it was 85.2%; in test [15], 65.8%; in [16], 52.9%; in test [17], 58.8%; in test [18] it was 21.4%. Further, in test [19], the growth is 15.9%.
Consider `Nc1ccc(Cl)c2c(=O)c3ccccc3[nH]c12`, for which the growth in test [1] is 83.1%; in [2] it was 100%; in [3] it was 88.5%; in test [4], 92.2%; in test [5], 76.6%; in [6], 53.1%. Also, the growth was 93.6% in test [7]; 71.4% in [8]; 113% in [9]; 81.2% in test [10]; 75.2% in [11]; 89.2% in test [12]. Further, the growth in test [13] is 65.1%; in test [14], 78.1%; in test [15] it was 80.8%; in [16] it was 77.7%; in test [17], 69.3%; in [18], 100%. Further, in [19], the growth is 74.1%.
Take `O=C(O)c1cc2ccccc2s1`: the growth is 106% in test [1]; 110% in test [2]; 111% in test [3]; 95.9% in test [4]; 96.4% in test [5]; 104% in [6]. Further, the growth in [7] is 107%; in [8], 99.6%; in test [9], 117%; in [10] it was 127%; in test [11] it was 106%; in [12] it was 106%. The growth in [13] is 94.5%; in [14], 123%; in test [15] it was 103%; in [16], 94.7%; in test [17], 108%; in [18], 100%. Also, the growth in test [19] was 100%.
